± gives the standard deviation.
System: MILI (PIWIL2) piRISC loaded with piRNA #1 (26 nt)
Test: pre-steady-state target cleavage rate (min^-1); guide: piRNA #1 5'p-UGAGGUAGUAGGUUGUAUAGUAUCCA; MIWI and MILI are mouse PIWI proteins and EfPiwi is from a freshwater sponge; tags in brackets are library labels; higher = faster piRNA-guided slicing of the target
Details: auxiliary factor: 500 nM mouse GTSF1
Method in brief: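 At 33 °C in HEPES–potassium acetate buffer, a transcribed, DNA-blocked target RNA library […] was exposed for 0–8 or 0–960 min to 1 nM active affinity-purified piRISC carrying a single synthetic guide, with or without 500 nM GTSF1 partner protein. Uncleaved targets were sequenced and normalised to depth and to weakly complementary targets. With three trials pooled and k3 capped at 0.0001 min^-1, a burst-and-steady-state fit produced the pre-steady-state cleavage rate.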
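Further: 1 nM active piRISC with 0.1 nM target library at 33 °C single turnover.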

Row | Sequence | pre-steady-state target cleavage rate
1 | GGAGUGGAAACUAUACAACCUACUAGCUCA | 0.0453 ± 0.013
2 | GGAGACCUAACUAUACAACCUACAUACCUCA | 0.0941 ± 0.018
3 | GGAGACGAUACUUUACAACCUACUACCACA | 0.2 ± 0.025
4 | GGAGACGAUAGUAUACAACCUACUAGCUCA | 0.0976 ± 0.021
5 | GGAGACCAUACUAUACAACCUACAAGCUCA | 0.0598 ± 0.015
6 | GGAGACCUAUCUAUAGAACCUACAACCUCA | 0.00275 ± 0.0025
7 | GGAGACCUAUGUCUACAACCUACUACCUCA | 0.0245 ± 0.004
8 | GGAGACCUAUGUAGACAACCUACUACCUCA | 0.0173 ± 0.0042
9 | GGAGACCUAUGAAUACAACCUCCUACCUCA | 0.00498 ± 0.0023
10 | GGAGACCUUACUAAACAACCUUCUACCUCA | 0.00652 ± 0.0027
11 | GGAGACCUAUGUAUACAACCUACUAACUCA | 0.0355 ± 0.0081
12 | GGAGACCUAUGAUAUGUUCCUACUACCAGA | < 0.0001
13 | GGAGAGGAUUCUAUACAACCUACUAGCUCA | 0.0566 ± 0.01
14 | GGAGACCUAACUAUACAACGUACUACCUGA | 0.00576 ± 0.0041
15 | GGAGACCUUACUAUUCUACCUACUACCUCA | 0.124 ± 0.0096
16 | GGAGUGGAUACUAUACAUGGAUGAUGGAGA [g14:g26:cont:t1A] | < 0.0001
17 | GGAGACCUUACUAUACAAGCUAGUACCUCA | 0.138 ± 0.02
18 | GGAGACCUAUGAAUACAACGUACUACCUGA | 0.00311 ± 0.0023
19 | GGAGACCUAUGAAUACUUCCUACUACCUCA | 0.00297 ± 0.0022
20 | GGAGAGGAUACUAUAGAACCUACUUCCUCA | 0.00501 ± 0.0029

Row | Sequence | pre-steady-state target cleavage rate
21 | GGAGACCUAUGAUAUGAACCUACCUACCUCA | < 0.0001
22 | GGAGACCUAUGAAUACAACCAUCUACCUCA | 0.00333 ± 0.0021
23 | GGAGACCUUACUAUACUACCUACUAGCUCA | 0.142 ± 0.016
24 | GGAGACCUAUGAUAUGUAACCUACUACCUCA | 0.017 ± 0.0038
25 | GGAGACCUAUGAUAACAAGCUACUACCACA | 0.0117 ± 0.0047
26 | GGAGACCUUACUAUACAACCUACGUACCUCA | 0.0918 ± 0.0092
27 | GGAGACCUAUGAUAUGUUCCUACUACCUCA [g2:g12:cont:t1A] | < 0.0001
28 | GGAGACCUAUCUUUACAACCUACUACCUGA | 0.0554 ± 0.012
29 | GGAGACCUUACUUUACAACCUACUAGCUCA | 0.111 ± 0.02
30 | GGAGUGGAUACUAUGACAACCUACUACCUCA | 0.188 ± 0.011
31 | GGAGACCUAACAAUACAAGCUACUACCUCA | 0.22 ± 0.029
32 | GGAGACCUAUGAUAUGUACCUACAAGCUCA | < 0.0001
33 | GGAGAGGAUACUAUACAAGGAACUACCUCA | 0.00442 ± 0.002
34 | GGAGACCUAUCUAUACAUCCUUCUACCUCA | 0.0137 ± 0.0039
35 | GGAGACCUAUCUAUACAACCAACUUCCUCA | 0.00361 ± 0.0027
36 | GGAGACCUAUGAUAUGUACGUACUACCUGA | < 0.0001
37 | GGAGACCUAUGAUAACAACCUACUCACCUCA | 0.00465 ± 0.0027
38 | GGAGUGGAAACUAUAGAACCUACUACCUCA | 0.204 ± 0.014
39 | GGAGACCUUACUAUUGUACCUACUACCUCA | 0.0232 ± 0.0049
40 | GGAGACCUAUGUAUACAACGUACUUCCUCA | 0.0105 ± 0.0026
